# Measurements as given in PubChem BioAssay.
# Unmarked numbers belong to inactive results. This is one part of the list. Active and inactive are the calls of the source.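 How the source made its calls, unless noted: active means mean inhibition across replicates above a set limit taken from the earlier primary screen (cut at about 21% in these data); inactive means the rest.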
# Tested on: not listed separately
# Test: IEC-6 intestinal cell killing – luminescence, triplicate, cytotoxicity control for KLF5 inhibitor project (AID 1905; in the data active means inhibition above about 23%;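 further: cells exposed to compounds for 48 hours before viability read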)
# Details: IEC-6 rat intestinal cells, viability luminescence; at 4 µM; stronger effect = higher value
row,SMILES,inhibition
1,COc1ccc(Nc2cc(C)nc(-n3nc(C)cc3C)n2)cc1,60.9% (active)
2,C[C@@H]1C[C@@H]2O[C@H]2/C=C\C=C\C(=O)Cc2c(Cl)c(O)cc(O)c2C(=O)O1,38% (active)
3,COc1ccc(C(=O)Nc2ccccc2C(=O)N/N=C/c2ccc(O)c(OC)c2)cc1,4.51%

# Target: Nuclear receptor coactivator 3 (Homo sapiens) (UniProt Q9Y6Q9)
# Sequence (Q9Y6Q9 whole entry, looked up, the tested form may be a part): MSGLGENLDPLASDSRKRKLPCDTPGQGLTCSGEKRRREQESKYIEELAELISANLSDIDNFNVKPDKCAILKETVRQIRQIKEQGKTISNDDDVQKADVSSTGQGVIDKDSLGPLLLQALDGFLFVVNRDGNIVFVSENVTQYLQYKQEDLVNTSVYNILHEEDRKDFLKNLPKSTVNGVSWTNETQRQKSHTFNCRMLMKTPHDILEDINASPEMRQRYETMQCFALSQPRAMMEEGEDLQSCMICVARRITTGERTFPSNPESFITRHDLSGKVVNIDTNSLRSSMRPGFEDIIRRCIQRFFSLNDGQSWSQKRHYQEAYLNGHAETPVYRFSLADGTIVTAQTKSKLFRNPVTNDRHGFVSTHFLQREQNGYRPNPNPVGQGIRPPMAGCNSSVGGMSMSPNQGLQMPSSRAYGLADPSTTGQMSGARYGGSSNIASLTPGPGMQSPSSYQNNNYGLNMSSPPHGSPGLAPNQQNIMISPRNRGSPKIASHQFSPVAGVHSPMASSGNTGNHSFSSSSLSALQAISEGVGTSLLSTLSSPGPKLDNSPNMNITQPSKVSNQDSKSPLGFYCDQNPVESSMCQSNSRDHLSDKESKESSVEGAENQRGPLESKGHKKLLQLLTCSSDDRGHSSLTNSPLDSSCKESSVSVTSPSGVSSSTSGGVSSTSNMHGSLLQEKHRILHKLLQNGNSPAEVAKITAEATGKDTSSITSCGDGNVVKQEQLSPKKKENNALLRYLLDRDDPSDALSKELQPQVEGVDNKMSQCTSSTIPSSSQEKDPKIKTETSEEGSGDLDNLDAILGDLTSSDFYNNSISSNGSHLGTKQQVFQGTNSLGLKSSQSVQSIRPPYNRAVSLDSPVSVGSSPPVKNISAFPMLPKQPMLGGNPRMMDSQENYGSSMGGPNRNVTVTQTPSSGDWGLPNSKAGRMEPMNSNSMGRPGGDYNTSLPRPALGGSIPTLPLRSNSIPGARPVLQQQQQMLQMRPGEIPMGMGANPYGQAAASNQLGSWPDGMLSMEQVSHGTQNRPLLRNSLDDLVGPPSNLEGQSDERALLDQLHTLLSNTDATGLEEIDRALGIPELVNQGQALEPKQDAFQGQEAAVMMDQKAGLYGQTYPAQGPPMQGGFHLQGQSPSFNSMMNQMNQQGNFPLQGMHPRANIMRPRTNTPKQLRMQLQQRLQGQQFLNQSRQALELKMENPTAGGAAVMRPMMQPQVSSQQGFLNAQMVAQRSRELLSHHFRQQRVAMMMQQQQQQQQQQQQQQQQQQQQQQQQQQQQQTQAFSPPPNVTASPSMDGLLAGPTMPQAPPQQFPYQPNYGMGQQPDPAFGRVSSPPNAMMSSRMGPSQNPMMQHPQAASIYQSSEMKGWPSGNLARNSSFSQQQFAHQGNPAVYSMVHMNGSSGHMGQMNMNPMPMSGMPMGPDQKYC
# Test: NCOA3 GAL4-fusion reporter inhibition – cell-based, luminescence, quadruplicate, confirmation (AID 588792;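 active means mean inhibition over 43.08%, the solvent-only control mean plus 3 SD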;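 further: 0% = DMSO treated cells and 100% = gossypol at 36 µM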)
# Details: HEK293 GAL4-SRC3 luciferase reporter, at 3.6 µM, stronger effect = higher value
row,SMILES,inhibition
1,CN(c1ccc2nc3ccccc3c(=O)n2n1)C1CCCCC1,59.8% (active)
2,CC1CC2=C(CC1/C=N/NC(N)=S)C(C)(C)CCC2 (stereo not drawn),50.9% (active)
3,C[C@@H]1C[C@@H]2O[C@H]2/C=C\C=C\C(=O)Cc2c(Cl)c(O)cc(O)c2C(=O)O1,62.2% (active)

# Tested on: transactivating tegument protein VP16 (Human herpesvirus 1), Gal4-VP16 luciferase reporter
# Test: repression of VP16-driven luciferase reporter – cell-based, luminescence, high throughput, counter-screen for SRC3 inhibitor project (AID 588794; in the data active means inhibition above about 30%)
# Details: mammalian cells, at 3.6 µM, stronger effect = higher value
row,SMILES,inhibition
1,CN(c1ccc2nc3ccccc3c(=O)n2n1)C1CCCCC1,48.9% (active)
2,CC1CC2=C(CC1/C=N/NC(N)=S)C(C)(C)CCC2 (stereo not drawn),30.1% (active)
3,C[C@@H]1C[C@@H]2O[C@H]2/C=C\C=C\C(=O)Cc2c(Cl)c(O)cc(O)c2C(=O)O1,74.4% (active)

# Target: Nuclear receptor coactivator 1 (Homo sapiens) (UniProt Q15788)
# Sequence (Q15788 whole entry, looked up, the tested form may be a part): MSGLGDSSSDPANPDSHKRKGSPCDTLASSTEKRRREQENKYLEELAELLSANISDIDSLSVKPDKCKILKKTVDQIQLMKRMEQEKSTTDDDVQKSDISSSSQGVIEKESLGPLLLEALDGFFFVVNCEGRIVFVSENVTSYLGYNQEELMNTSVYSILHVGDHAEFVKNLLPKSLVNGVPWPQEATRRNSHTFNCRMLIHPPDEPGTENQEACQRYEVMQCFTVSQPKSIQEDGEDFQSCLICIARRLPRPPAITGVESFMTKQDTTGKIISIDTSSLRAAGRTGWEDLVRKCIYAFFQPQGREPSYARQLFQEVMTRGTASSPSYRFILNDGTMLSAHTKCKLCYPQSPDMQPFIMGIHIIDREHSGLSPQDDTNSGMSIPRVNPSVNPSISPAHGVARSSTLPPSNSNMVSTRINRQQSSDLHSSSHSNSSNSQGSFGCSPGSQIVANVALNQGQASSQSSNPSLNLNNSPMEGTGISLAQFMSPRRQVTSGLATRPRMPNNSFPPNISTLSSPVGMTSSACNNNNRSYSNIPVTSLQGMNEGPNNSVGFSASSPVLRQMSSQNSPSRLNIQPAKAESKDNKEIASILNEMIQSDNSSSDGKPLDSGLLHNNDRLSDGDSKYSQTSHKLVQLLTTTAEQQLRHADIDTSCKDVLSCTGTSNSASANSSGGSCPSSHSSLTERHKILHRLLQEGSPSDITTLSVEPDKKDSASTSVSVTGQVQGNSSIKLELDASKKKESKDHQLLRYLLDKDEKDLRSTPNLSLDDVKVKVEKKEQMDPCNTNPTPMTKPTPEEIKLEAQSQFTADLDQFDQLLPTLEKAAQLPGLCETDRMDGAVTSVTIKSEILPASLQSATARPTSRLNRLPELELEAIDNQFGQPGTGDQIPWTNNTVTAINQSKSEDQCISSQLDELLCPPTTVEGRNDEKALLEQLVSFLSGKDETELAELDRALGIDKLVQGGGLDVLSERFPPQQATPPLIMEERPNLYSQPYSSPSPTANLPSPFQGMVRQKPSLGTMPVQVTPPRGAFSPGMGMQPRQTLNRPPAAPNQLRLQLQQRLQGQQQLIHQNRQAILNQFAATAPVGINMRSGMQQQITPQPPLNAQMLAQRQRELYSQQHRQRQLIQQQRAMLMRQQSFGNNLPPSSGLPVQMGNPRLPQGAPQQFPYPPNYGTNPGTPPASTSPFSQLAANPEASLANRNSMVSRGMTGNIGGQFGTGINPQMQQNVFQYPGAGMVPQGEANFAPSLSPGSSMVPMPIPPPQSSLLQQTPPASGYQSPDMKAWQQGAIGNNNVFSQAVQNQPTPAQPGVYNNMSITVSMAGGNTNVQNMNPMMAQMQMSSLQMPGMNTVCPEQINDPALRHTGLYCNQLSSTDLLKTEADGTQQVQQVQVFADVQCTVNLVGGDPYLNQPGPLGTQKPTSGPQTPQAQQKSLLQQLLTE
# Test: NCOA1 GAL4-fusion reporter inhibition – cell-based, luminescence, quadruplicate, confirmation (AID 588820;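 active means mean inhibition above 46.68%, the untreated control wells mean plus 3 SD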;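 further: 0% = DMSO wells and 100% = gossypol 36 µM treated wells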)
# Details: HEK293 GAL4-SRC1 luciferase reporter, at 3.6 µM, stronger effect = higher value
row,SMILES,inhibition [%]
1,CN(c1ccc2nc3ccccc3c(=O)n2n1)C1CCCCC1,-5.95
2,CC1CC2=C(CC1/C=N/NC(N)=S)C(C)(C)CCC2 (stereo not drawn),32.9
3,C[C@@H]1C[C@@H]2O[C@H]2/C=C\C=C\C(=O)Cc2c(Cl)c(O)cc(O)c2C(=O)O1,-17.6

# Tested on: not listed separately
# Test: repression of VP16-driven luciferase reporter – cell-based, luminescence, high throughput, counter-screen for SRC1 inhibitor project (AID 588824; in the data active means inhibition above about 25%)
# Details: cell-based VP16 transactivation luciferase luminescence; at 3.6 µM; stronger effect = higher value
row,SMILES,inhibition
1,CN(c1ccc2nc3ccccc3c(=O)n2n1)C1CCCCC1,23.2%
2,CC1CC2=C(CC1/C=N/NC(N)=S)C(C)(C)CCC2 (stereo not drawn),33.7% (active)
3,C[C@@H]1C[C@@H]2O[C@H]2/C=C\C=C\C(=O)Cc2c(Cl)c(O)cc(O)c2C(=O)O1,72% (active)

# Target: Receptor-interacting serine/threonine-protein kinase 2 (Homo sapiens) (UniProt O43353)
# Sequence (O43353 whole entry, looked up): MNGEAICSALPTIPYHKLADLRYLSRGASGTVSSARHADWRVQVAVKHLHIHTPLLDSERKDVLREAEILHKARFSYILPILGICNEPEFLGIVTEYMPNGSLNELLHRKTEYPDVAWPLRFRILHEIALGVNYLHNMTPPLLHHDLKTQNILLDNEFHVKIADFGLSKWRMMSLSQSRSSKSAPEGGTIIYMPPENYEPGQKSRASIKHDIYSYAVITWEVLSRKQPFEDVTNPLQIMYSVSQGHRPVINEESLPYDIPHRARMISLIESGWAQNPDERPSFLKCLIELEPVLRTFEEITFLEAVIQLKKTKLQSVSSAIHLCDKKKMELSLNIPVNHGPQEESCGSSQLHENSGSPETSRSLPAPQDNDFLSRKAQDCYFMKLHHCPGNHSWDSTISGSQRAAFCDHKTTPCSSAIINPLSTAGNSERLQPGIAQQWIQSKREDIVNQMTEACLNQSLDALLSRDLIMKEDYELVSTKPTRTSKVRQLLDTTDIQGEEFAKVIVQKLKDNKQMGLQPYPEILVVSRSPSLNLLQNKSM
# Test: inhibitors of RIPK2 association with NOD2 – fluorescence, CHO cells, BLA complementation, triplicate, confirmation (AID 624370);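 further: 0% = DMSO-only wells and the high end = clavulanate BLA-blocked wells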
# Details: CCF4 FRET, at 4.98 µM, stronger effect = higher value
row,SMILES,inhibition
1,O=C1C=C(c2ccc(Cl)cc2)C(=O)N1Nc1ccccc1,90.3% (active)
2,O=C(/C=C/c1ccc(Cl)c([N+](=O)[O-])c1)c1ccc(O)cc1,31.7% (active)
3,CC1CC(C)CN(S(=O)(=O)c2cccc(C(=O)N3C(=O)c4cccc(N)c4C3=O)c2)C1 (stereo not drawn),34.1% (active)
4,O=C(Nc1ccccc1)c1nnsc1S(=O)(=O)c1ccc(Cl)cc1,65.2% (active)

# Tested on: not listed separately
# Test: BLA reporter readout interference – cell-based, CHO-K1 CMV-bla, CCF4 FRET, fluorescence, artefact control for NOD2-RIPK2 interaction inhibitor project, confirmation (AID 624371;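 active means mean inhibition above the low-control mean inhibition plus three low-control SD, cut at about 11% in these data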;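 further: 0% = DMSO only wells and 100% = clavulanate high control wells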)
# Details: CCF4 FRET ratio, counterscreen, at 4.98 µM, stronger effect = higher value
row,SMILES,inhibition
1,O=C1C=C(c2ccc(Cl)cc2)C(=O)N1Nc1ccccc1,14.8% (active)
2,O=C(/C=C/c1ccc(Cl)c([N+](=O)[O-])c1)c1ccc(O)cc1,-1.48%
3,CC1CC(C)CN(S(=O)(=O)c2cccc(C(=O)N3C(=O)c4cccc(N)c4C3=O)c2)C1 (stereo not drawn),33.2% (active)
4,O=C(Nc1ccccc1)c1nnsc1S(=O)(=O)c1ccc(Cl)cc1,10.3%
